In PubChem BioAssay (EPA / NIEHS):
Inconclusive results are not listed. The source made the active and inactive calls. The calls were made as follows, unless noted: active = hit-call score of the fitted dose curve at least 0.9, where 1 is the maximum; inactive = score below 0.9.

Assays:
[1] = target: Oxysterols receptor LXR-alpha (Homo sapiens) (UniProt Q13133); assay: ATG_LXRa_TRANS: Attagene TRANS-FACTORIAL HepG2 Assay for human Liver X Receptor alpha (LXRa) (AID 2282980; active = hit-call score of the fitted dose curve at least 0.9, where 1 is the maximum); details: HepG2 Attagene TRANS reporter, LXRa transactivation
Oxysterols receptor LXR-alpha (Homo sapiens), sequence (Q13133 whole entry, looked up, the tested form may be a part): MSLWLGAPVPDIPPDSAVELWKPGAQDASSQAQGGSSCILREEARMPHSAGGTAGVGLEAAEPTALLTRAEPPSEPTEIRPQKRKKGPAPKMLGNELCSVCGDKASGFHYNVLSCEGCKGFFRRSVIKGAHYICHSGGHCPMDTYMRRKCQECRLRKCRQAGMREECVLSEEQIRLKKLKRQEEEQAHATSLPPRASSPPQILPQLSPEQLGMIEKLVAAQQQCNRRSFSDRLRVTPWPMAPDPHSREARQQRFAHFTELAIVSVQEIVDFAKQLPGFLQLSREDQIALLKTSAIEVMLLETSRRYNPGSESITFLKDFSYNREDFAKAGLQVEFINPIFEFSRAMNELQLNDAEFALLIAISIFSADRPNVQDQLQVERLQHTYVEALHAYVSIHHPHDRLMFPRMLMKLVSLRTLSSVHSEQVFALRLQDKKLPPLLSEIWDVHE
How it was run: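 Chemical-induced reporter mRNA measured by RT-PCR with fluorescent labelling and capillary electrophoresis after 24 h dosing of transiently transfected HepG2 cells expressing exogenous NR-Gal4 chimeras; increases scored against DMSO baseline.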

[2] = target: Hepatocyte nuclear factor 4-alpha (Homo sapiens) (UniProt P41235); assay: ATG_HNF4a_TRANS: Attagene TRANS-FACTORIAL HepG2 Assay for human Hepatocyte Nuclear Factor 4 alpha (HNF4a) (AID 2282982; active = hit-call score of the fitted dose curve at least 0.9, where 1 is the maximum); details: HepG2 HNF4a transactivation reporter, mRNA readout
Hepatocyte nuclear factor 4-alpha (Homo sapiens), sequence (P41235 whole entry, looked up, the tested form may be a part): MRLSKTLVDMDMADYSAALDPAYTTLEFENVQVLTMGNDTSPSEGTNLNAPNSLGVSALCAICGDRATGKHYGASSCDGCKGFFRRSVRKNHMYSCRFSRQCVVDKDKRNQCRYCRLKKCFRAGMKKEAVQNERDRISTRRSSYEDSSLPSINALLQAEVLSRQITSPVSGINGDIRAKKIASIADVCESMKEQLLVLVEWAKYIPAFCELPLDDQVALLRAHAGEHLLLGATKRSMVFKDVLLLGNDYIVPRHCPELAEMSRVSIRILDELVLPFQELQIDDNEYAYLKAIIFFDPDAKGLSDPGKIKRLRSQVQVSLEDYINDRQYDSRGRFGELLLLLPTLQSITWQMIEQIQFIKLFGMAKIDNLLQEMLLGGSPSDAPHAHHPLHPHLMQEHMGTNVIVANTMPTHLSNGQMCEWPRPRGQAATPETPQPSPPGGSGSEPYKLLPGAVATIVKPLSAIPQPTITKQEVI
How it was run: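 Endpoint reflects transcriptional activation of a GAL4-UAS reporter by an HNF4a-GAL4 chimera in transfected HepG2 cells, 24 h post-dosing. Fluorescence from RT-PCR products separated by capillary electrophoresis; DMSO baseline.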

[3] = ATG_M_06_TRANS: Attagene TRANS-FACTORIAL HepG2 Assay for M06 Transcription Factor (Internal Marker) (AID 2282983; active = hit-call score of the fitted dose curve at least 0.9, where 1 is the maximum); details: HepG2 Attagene TRANS M06 internal marker reporter
How it was run: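 Background-control reporter readout: after 24 h chemical exposure of transiently transfected HepG2 (GAL4-UAS reporter units), mRNA quantified by RT-PCR with fluorescent labeling and capillary electrophoresis. Gain-of-signal fitting against DMSO baseline.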

[4] = ATG_M_32_TRANS: Attagene TRANS-FACTORIAL HepG2 Assay for M32 Transcription Factor (Internal Marker) (AID 2282984; active = hit-call score of the fitted dose curve at least 0.9, where 1 is the maximum;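 also: transcript level of a background control reporter unit measured by RT-PCR and capillary electrophoresis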); details: HepG2 Attagene TRANS M32 internal marker reporter
How it was run: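 Internal-marker readout from a multiplexed transcription reporter panel. HepG2 cells were transfected with GAL4-UAS reporter units, treated 24 hours, and reporter transcript levels determined by fluorescence after RT-PCR and capillary separation.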

[5] = target: Nuclear receptor subfamily 4 group A member 2 (Homo sapiens) (UniProt P43354); assay: ATG_NURR1_TRANS: Attagene TRANS-FACTORIAL HepG2 Assay for human Nuclear Receptor Related Protein 1 (NURR1) (AID 2282985; active = hit-call score of the fitted dose curve at least 0.9, where 1 is the maximum); details: HepG2 Attagene TRANS reporter, mRNA readout
Nuclear receptor subfamily 4 group A member 2 (Homo sapiens), sequence (P43354 whole entry, looked up): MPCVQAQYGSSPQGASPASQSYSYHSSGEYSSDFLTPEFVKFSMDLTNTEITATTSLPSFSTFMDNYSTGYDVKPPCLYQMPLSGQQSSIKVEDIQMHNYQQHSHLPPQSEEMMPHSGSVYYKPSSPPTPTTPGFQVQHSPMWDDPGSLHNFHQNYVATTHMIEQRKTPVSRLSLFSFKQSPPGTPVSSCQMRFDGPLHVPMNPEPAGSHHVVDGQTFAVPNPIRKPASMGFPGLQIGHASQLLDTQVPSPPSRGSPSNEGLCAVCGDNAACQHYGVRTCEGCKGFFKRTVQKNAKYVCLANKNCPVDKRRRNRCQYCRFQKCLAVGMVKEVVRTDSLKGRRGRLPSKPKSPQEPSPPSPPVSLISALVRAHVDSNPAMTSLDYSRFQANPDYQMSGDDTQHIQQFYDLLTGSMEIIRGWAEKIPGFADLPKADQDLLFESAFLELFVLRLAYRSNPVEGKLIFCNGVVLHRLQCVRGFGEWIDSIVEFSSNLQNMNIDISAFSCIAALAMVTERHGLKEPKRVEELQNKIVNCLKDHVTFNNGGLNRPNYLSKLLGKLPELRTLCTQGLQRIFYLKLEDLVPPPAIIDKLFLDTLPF
How it was run: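 Endpoint: reporter mRNA increase relative to DMSO. HepG2 cells transfected with reporter units, treated 24 h; RNA processed by RT-PCR, labelling, HpaI digestion and capillary electrophoresis.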

[6] = target: Transcriptional activator Myb (Homo sapiens) (UniProt P10242); assay: ATG_Myb_CIS: Attagene CIS-FACTORIAL HepG2 Assay for human Myeloblastosis (Myb) Proto-Oncogene Transcription Factor (AID 2282986); details: HepG2 Attagene CIS-FACTORIAL Myb reporter transcription; actives raise or lower the signal
Transcriptional activator Myb (Homo sapiens), sequence (P10242 whole entry, looked up): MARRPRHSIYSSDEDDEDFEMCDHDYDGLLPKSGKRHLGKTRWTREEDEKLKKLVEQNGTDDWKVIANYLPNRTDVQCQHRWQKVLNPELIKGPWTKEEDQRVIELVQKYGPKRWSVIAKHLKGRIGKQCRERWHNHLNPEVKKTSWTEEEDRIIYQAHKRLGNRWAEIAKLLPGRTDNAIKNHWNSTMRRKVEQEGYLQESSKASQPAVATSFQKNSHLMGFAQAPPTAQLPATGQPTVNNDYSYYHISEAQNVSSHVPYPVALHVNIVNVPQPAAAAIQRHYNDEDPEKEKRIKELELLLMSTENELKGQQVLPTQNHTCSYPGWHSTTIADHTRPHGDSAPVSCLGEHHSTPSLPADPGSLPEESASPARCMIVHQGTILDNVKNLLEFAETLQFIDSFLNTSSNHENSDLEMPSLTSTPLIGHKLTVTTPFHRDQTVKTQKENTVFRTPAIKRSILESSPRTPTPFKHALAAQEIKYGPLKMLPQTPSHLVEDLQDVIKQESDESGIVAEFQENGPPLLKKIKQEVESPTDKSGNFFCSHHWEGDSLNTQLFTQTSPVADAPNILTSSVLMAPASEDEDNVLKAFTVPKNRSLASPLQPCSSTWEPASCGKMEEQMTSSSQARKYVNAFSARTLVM
How it was run: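 Reporter mRNA is quantified by RT-PCR and capillary electrophoresis 24 h after dosing HepG2 cells transfected with cis-regulated reporter units, which track endogenous transcription factor activity. Gain and loss of signal are fitted versus DMSO baseline.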

[7] = target: Nuclear respiratory factor 1 (Homo sapiens) (UniProt Q16656); assay: ATG_NRF1_CIS: Attagene CIS-FACTORIAL HepG2 Assay for human Nuclear Respiratory Factor 1 (NRF1) Orphan Gene (AID 2282987); details: HepG2 NRF1 cis-element reporter, Attagene multiplex; actives raise or lower the signal
Nuclear respiratory factor 1 (Homo sapiens), sequence (Q16656 whole entry, looked up): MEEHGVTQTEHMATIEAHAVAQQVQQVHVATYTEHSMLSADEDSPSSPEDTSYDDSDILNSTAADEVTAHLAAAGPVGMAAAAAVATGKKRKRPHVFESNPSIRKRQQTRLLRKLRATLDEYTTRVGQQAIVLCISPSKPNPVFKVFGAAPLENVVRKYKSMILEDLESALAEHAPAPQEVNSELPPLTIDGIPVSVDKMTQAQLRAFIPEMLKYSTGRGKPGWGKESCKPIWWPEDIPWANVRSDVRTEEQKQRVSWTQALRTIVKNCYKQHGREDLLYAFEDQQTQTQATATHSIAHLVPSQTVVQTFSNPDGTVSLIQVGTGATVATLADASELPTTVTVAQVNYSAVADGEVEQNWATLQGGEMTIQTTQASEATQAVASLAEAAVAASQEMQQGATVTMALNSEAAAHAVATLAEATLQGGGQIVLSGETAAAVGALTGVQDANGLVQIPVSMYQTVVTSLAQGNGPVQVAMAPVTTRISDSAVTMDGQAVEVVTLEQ
How it was run: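 Endogenous NRF1-driven reporter transcription in transfected HepG2 cells after 24 h treatment. Readout: RT-PCR products, 6-FAM labelled and resolved by capillary electrophoresis; changes fitted both directions relative to DMSO.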

[8] = ATG_NFI_CIS: Attagene CIS-FACTORIAL HepG2 Assay for human Nuclear Factor I (NFI) (AID 2282989); details: HepG2 cis-regulatory reporter, NFI response element transcription; actives raise or lower the signal
How it was run: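 Transient MRTU transfection of HepG2 → 24 h chemical dosing → total RNA, oligo(dT) RT → PCR, 6-FAM primer extension, HpaI cut → capillary electrophoresis. Endpoint fitted bidirectionally relative to DMSO.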

[9] = target: Myc proto-oncogene protein (Homo sapiens) (UniProt P01106); assay: ATG_Myc_CIS: Attagene CIS-FACTORIAL HepG2 Assay for human Myelocytomatosis (Myc) Proto-Oncogene Transcription Factor (AID 2282990); details: HepG2, Attagene cis-reporter transcription factor activity; actives raise or lower the signal
Myc proto-oncogene protein (Homo sapiens), sequence (P01106 whole entry, looked up, the tested form may be a part): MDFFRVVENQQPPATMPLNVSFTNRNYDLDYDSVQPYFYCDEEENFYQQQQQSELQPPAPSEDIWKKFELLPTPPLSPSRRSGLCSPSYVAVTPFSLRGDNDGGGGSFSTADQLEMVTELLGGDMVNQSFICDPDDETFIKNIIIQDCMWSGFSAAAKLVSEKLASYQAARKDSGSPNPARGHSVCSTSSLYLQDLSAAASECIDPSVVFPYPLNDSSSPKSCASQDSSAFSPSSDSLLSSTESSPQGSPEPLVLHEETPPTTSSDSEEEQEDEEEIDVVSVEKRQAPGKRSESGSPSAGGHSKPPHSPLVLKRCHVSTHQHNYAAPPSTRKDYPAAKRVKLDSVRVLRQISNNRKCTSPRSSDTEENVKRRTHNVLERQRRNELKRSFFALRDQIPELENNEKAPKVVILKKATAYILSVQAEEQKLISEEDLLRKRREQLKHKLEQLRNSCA
How it was run: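 Fluorescence intensity of reporter-specific cDNA fragments, separated by capillary electrophoresis, gives the signal. Transfected HepG2 cells carrying cis-promoter reporter constructs are incubated with compound for 24 h; DMSO serves as baseline.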

[10] = ATG_NRF2_ARE_CIS: Attagene CIS-FACTORIAL HepG2 Assay for human Nuclear Factor Erythroid 2 Related Factor 2 (NFR2) response to Antioxidant Response Elements (ARE) (AID 2282992); details: HepG2 Attagene ARE/NRF2 reporter, transcription factor activity; actives raise or lower the signal
How it was run: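 Endogenous transcription factor activity read out as reporter transcript levels (RT-PCR plus capillary electrophoresis, fluorescence) in transiently transfected HepG2 cells. Measured at 24 h after dosing; gain or loss of signal fitted versus DMSO.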

[11] = ATG_Oct_MLP_CIS: Attagene CIS-FACTORIAL HepG2 Assay for human Octamer-Binding Transcription Factor (Oct) (AID 2282993); details: HepG2 Attagene cis-factorial Oct reporter, mRNA; actives raise or lower the signal
How it was run: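 Transient MRTU transfection of HepG2 → 24 h compound treatment → RNA isolation, reverse transcription, PCR → 6-FAM primer extension, HpaI digest → capillary electrophoresis. Activity fitted both directions against DMSO.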

[12] = target: Cellular tumor antigen p53 (Homo sapiens) (UniProt P04637); assay: ATG_p53_CIS: Attagene CIS-FACTORIAL HepG2 Assay for human p53 Transcription Factor (AID 2282994); details: HepG2 p53 cis-element reporter, Attagene mRNA; actives raise or lower the signal
Cellular tumor antigen p53 (Homo sapiens), sequence (P04637 whole entry, looked up): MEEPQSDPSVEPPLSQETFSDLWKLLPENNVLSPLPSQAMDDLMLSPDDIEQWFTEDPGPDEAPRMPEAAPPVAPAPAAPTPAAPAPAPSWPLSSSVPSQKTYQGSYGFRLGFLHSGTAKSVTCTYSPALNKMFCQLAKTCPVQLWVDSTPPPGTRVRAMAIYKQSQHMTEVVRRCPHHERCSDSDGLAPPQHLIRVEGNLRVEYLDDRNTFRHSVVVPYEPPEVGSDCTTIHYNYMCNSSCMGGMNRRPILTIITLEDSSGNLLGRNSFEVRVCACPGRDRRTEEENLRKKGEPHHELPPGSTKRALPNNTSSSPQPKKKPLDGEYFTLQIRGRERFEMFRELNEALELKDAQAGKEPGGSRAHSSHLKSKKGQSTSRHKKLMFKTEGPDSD
How it was run: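 Endogenous p53 activity read in transiently transfected HepG2 from a cis-element-driven reporter transcript after 24 h exposure. RNA reverse-transcribed, PCR-amplified, fluorescently labelled and sized by capillary electrophoresis; gain or loss fitted against DMSO baseline.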

[13] = BSK_3C_TissueFactor: BioMAP Diversity Plus: 3C Assay for Tissue Factor Biomarker Activity (AID 2282997); details: BioMAP 3C HUVEC, tissue factor biomarker readout; actives raise or lower the signal
How it was run: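 Tissue factor on primary human umbilical vein endothelium was read by ELISA 24 h after dosing, gain or loss relative to DMSO. Cytotoxicity ran alongside via SRB (0.1%, TCA-fixed, 560 nm).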

[14] = BSK_3C_uPAR: BioMAP Diversity Plus: 3C Assay for Urokinase-type plasminogen activator receptor (uPAR) Biomarker Activity (AID 2282998); details: BioMAP 3C HUVEC, uPAR biomarker ELISA; actives raise or lower the signal
How it was run: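 ELISA readout of uPAR on human vascular endothelium (umbilical vein primary cells), taken 24 h after chemical dosing. Increases and decreases are both fitted relative to DMSO vehicle.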

[15] = BSK_3C_VCAM1: BioMAP Diversity Plus: 3C Assay for Vascular cell adhesion molecule 1 (VCAM1) Biomarker Activity (AID 2282999); details: BioMAP 3C HUVEC, VCAM1 ELISA, cytokine-stimulated; actives raise or lower the signal
How it was run: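 HUVEC primary cells, 24 h compound exposure; VCAM-1 by ELISA; gain/loss of signal fitted bidirectionally vs DMSO baseline.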

[16] = BSK_4H_Eotaxin3: BioMAP Diversity Plus: 4H Assay for Eotaxin 3 Biomarker Activity (AID 2283000); details: primary human endothelial cells (HUVEC); actives raise or lower the signal
How it was run: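 Human umbilical vein endothelial cells (BSK_4H system) dosed with test chemical; Eotaxin-3 (CCL26) measured by ELISA 24 h after dosing. Bidirectional curve fitting relative to DMSO negative control as baseline.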

[17] = target: human Peroxisome Proliferator-activated Receptor alpha (PPARa), PPARA (gene 5465) (UniProt Q07869); assay: ATG_PPARa_TRANS: Attagene TRANS-FACTORIAL HepG2 Assay for human Peroxisome Proliferator-activated Receptor alpha (PPARa) (AID 2283001; active = hit-call score of the fitted dose curve at least 0.9, where 1 is the maximum;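 as to AC50: potency for gain of reporter signal over DMSO so agonist or activator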)
human Peroxisome Proliferator-activated Receptor alpha (PPARa), PPARA (gene 5465), sequence (Q07869 whole entry, looked up): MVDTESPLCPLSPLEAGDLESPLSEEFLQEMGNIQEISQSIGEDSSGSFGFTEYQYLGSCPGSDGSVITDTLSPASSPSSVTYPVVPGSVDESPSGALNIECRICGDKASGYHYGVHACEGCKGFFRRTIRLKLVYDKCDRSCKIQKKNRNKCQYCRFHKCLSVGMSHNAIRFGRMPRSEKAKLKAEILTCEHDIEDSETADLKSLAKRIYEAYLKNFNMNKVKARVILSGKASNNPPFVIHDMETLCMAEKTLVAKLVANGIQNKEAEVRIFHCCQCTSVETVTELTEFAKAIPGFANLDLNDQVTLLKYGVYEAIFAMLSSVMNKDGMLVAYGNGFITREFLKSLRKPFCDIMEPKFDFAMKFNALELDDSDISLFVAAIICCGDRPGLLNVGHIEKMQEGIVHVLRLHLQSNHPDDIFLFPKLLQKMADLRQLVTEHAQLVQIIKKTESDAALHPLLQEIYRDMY
How it was run: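 HepG2, transient MRTU transfection, 24 h treatment. RT-PCR → FAM labelling → capillary electrophoresis. Fit vs DMSO, positive direction.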

[18] = target: human Peroxisome Proliferator-activated Receptor delta (PPARd), PPARD (gene 5467) (UniProt Q03181); assay: ATG_PPARd_TRANS: Attagene TRANS-FACTORIAL HepG2 Assay for human Peroxisome Proliferator-activated Receptor delta (PPARd) (AID 2283002; active = hit-call score of the fitted dose curve at least 0.9, where 1 is the maximum)
human Peroxisome Proliferator-activated Receptor delta (PPARd), PPARD (gene 5467), sequence (Q03181 whole entry, looked up, the tested form may be a part): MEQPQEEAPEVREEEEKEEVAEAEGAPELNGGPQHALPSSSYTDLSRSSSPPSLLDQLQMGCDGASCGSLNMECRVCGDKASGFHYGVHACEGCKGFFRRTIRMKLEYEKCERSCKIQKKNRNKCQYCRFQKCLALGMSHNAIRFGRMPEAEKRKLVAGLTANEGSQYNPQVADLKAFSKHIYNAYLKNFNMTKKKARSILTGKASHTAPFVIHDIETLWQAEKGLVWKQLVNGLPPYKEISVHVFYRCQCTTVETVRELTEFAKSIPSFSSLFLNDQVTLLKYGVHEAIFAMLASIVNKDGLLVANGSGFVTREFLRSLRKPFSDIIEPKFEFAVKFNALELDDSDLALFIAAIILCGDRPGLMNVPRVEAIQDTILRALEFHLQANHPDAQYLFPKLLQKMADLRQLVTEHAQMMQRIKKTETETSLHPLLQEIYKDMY
How it was run: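 Fluorescence from capillary electrophoresis of labelled RT-PCR reporter fragments gives the signal; DMSO sets baseline. Cells: HepG2 transiently carrying GAL4-UAS reporter units plus chimeric nuclear receptor-Gal4 proteins, exposed to chemicals for 24 h.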

[19] = ATG_NF_kB_CIS: Attagene CIS-FACTORIAL HepG2 Assay for human Nuclear Factor Kappa B (NF-kB) (AID 2282991); details: HepG2 Attagene cis-factorial NF-kB reporter mRNA; actives raise or lower the signal
How it was run: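 Readout is reporter transcript level, gain or loss versus DMSO, measured 24 h post-dose via RT-PCR, fluorescent labelling and capillary electrophoresis. Human HepG2 liver cells carried transiently transfected CIS reporter constructs reflecting endogenous factors.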

[20] = target: Oxysterols receptor LXR-beta (Homo sapiens) (UniProt P55055); assay: ATG_LXRb_TRANS: Attagene TRANS-FACTORIAL HepG2 Assay for human Liver X Receptor beta (LXRb) (AID 2282981; active = hit-call score of the fitted dose curve at least 0.9, where 1 is the maximum); details: HepG2 Attagene TRANS GAL4-LXRb reporter, mRNA
Oxysterols receptor LXR-beta (Homo sapiens), sequence (P55055 whole entry, looked up, the tested form may be a part): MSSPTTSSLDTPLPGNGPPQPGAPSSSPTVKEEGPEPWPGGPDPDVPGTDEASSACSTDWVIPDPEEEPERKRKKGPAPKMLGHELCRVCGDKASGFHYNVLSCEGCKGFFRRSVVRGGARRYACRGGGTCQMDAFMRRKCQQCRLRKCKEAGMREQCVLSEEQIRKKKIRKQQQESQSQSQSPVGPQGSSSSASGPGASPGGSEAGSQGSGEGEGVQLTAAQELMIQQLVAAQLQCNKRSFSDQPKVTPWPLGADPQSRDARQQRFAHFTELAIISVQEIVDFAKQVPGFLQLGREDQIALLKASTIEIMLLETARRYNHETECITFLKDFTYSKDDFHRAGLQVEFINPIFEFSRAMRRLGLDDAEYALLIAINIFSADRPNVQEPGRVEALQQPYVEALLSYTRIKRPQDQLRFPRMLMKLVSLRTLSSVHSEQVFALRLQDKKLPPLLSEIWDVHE
How it was run: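 Multiplexed reporter assay, HepG2, 24 h dosing. Fluorescence of labelled RT-PCR products after capillary electrophoresis gives transcript level; positive fitting direction relative to DMSO.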

Measured: AC50

CC(C)=CCCC(C)=CC=O
active: [5] 100 µM | [10] 62.4 µM | [17] 58.6 µM
not listed: [19] | [20]
inactive: all other assays above

COCCOCCOCCOC
not listed: [18] | [20]
inactive: all other assays above

CCc1cc(SCc2sc(-c3ccc(C(F)(F)F)cc3)nc2CN2CCN(c3ccc(OC)cc3)CC2)ccc1OCC(=O)O
active: [19] 20.2 µM | [10] 4.51 µM | [11] 8.42 µM | [13] 12.4 µM | [14] 7.74 µM | [15] 27.7 µM | [16] 10.9 µM | [17] 0.0501 µM | [18] 0.00449 µM
inactive: all other assays above

Cn1cnc([N+](=O)[O-])c1Sc1ncnc2nc[nH]c12
active: [10] 29.5 µM | [17] 26.4 µM
not listed: [4] | [5]
inactive: all other assays above

O=c1n(CC2CO2)c(=O)n(CC2CO2)c(=O)n1CC1CO1 (stereo not given)
inactive: [1] | [20] | [2] | [3] | [5] | [6] | [7] | [17] | [18]
active: [8] 47 µM | [9] 58.4 µM | [19] 31.7 µM | [10] 7.56 µM | [11] 48.5 µM | [12] 24.7 µM | [13] 11.3 µM | [14] 20 µM | [15] 26.3 µM | [16] 23.2 µM

CC[C@H](C)C(=O)O[C@H]1C[C@@H](C)C=C2C=C[C@H](C)[C@H](CC[C@@H]3C[C@@H](O)CC(=O)O3)[C@H]21
active: [10] 33.4 µM | [11] 6.78 µM | [13] 31 µM | [14] 18.3 µM | [15] 33.7 µM | [16] 31.5 µM
not listed: [18] | [20]
inactive: all other assays above

CN(C)c1ccc(N=NS(=O)(=O)O)cc1
active: [10] 54 µM | [11] 130 µM | [13] 5.79 µM | [15] 6.47 µM
not listed: [2] | [4] | [5] | [6] | [17] | [19]
inactive: all other assays above
